# Measured values from the supplement of paper PMC12636033.
# ± gives the standard deviation of the averaged measurements. Over roughly 33,000 sequences, “E-score (rank enrichment, -0.5 to 0.5)” has its median near -0.0068; the highest 2% begin near 0.24. The sample holds the highest values, similar sequences and a random draw of the others, so the mix is not that of the screen.
# Test system: muMax20 (Max(13-93) K31hArg/K57hArg, M65Nle)
# Test: PBM 8-mer E-score (E-score (rank enrichment, -0.5 to 0.5)); higher = stronger preferential binding
# Experimental: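 Protein binding microarray (universal PBM chip covering all 10-mers in fixed probe flanks) with chemically synthesized human Max(13-93) bHLH-LZ analogs (not full-length Max) bearing noncanonical residues (hArg, Tha, Aib, Nle at 65) and aromatic Cys staples. Read-out per 8-mer (and its reverse complement): E-score (rank-based enrichment, -0.5 to 0.5) and Z-score of median probe intensity.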
row,Sequence,PBM 8-mer E-score
1,GATTATAA,0.242 ± 0.016
2,CAAGGTAC,0.0659 ± 0.12
3,GCGTTTGA,-0.0646 ± 0.018
4,AGATATAT,0.176 ± 0.023
5,AAACTTGA,0.241 ± 0.0031
6,ATACCATA,0.298 ± 0.029
7,GATCTTGA,0.101 ± 0.013
8,CTTGAAAA,0.117 ± 0.035
9,AAAAATTT,0.164 ± 0.0071
10,ACATCTAG,-0.0494 ± 0.021
11,GCACAACA,0.238 ± 0.016
12,ACGGGAGT,0.0635 ± 0.097
13,GACTTCTA,-0.149 ± 0.025
14,GCATTTAA,0.0477 ± 0.11
15,ATCTTGAC,0.00194 ± 0.029
16,ATTTCCTA,0.137 ± 0.029
17,ATGAATTG,0.179 ± 0.062
18,GTTATATA,0.25 ± 0.023
19,ATTAAACA,0.132 ± 0.15
20,AAGTGTCT,0.0152 ± 0.031
21,CTGTAAAG,-0.0854 ± 0.0043
22,AATAAATT,0.213 ± 0.037

row,Sequence,PBM 8-mer E-score
1,GACGATAA,0.0693 ± 0.077
2,TCATGCAA,0.277 ± 0.021
3,TCCCCTCA,0.14 ± 0.1
4,AGACAATA,0.2983 ± 0.00038
5,CCGCGACA,-0.0992 ± 0.1
6,TAAAAAAA,0.159 ± 0.11
7,AGGTTTAG,-0.0204 ± 0.08
8,AAAGCTAA,-0.00207 ± 0.033
9,CACAATAC,0.126 ± 0.028
10,AGTGTGCG,-0.149 ± 0.0092
11,CTAAATTA,0.0189 ± 0.047
12,GTGTTCTA,0.169 ± 0.024
13,GGGCGCCC,-0.131 ± 0.0098
14,CCTCGTTA,-0.00353 ± 0.0057
15,CTATACTA,0.081 ± 0.083
16,TATAAATA,0.2587 ± 0.0014
17,GAATAACC,0.0359 ± 0.041
18,AGGTACAA,0.128 ± 0.024
19,ATCGCAAT,0.0576 ± 0.054
20,CCAGGTGA,-0.121 ± 0.026
21,ATAGTAGA,0.253 ± 0.031
22,CAGCCAAG,-0.147 ± 0.066

row,Sequence,PBM 8-mer E-score
1,ATACAGTA,0.233 ± 0.095
2,TTATTGAA,0.3 ± 0.045
3,GTACCACA,0.115 ± 0.043
4,CGATGCGA,-0.117 ± 0.088
5,TCGTGCAA,0.0413 ± 0.0064
6,CATATTAA,0.297 ± 0.012
7,AGCATTAA,0.232 ± 0.0024
8,TAACTATA,0.303 ± 0.0032
9,CACCGGAG,-0.173 ± 0.083
10,CGCACTCA,-0.0736 ± 0.0069
11,ATACGTGA,0.068 ± 0.019
12,AAAAACCC,-0.0325 ± 0.027
13,ACATGCAG,0.032 ± 0.14
14,AGCTGTAC,-0.0262 ± 0.13
15,CTCAGAGC,-0.28 ± 0.041
16,ACACAGGA,0.0105 ± 0.0057
17,CCTCCTAA,0.0365 ± 0.0066
18,ATATGTGC,0.121 ± 0.056
19,CAGTGTGA,0.2398 ± 0.0018
20,CAAAGATG,0.0977 ± 0.0035
21,AGGTGTTC,0.157 ± 0.0061
22,ACGCTGAA,-0.171 ± 0.049

row,Sequence,PBM 8-mer E-score
1,ACGTATCG,-0.00982 ± 0.017
2,CTAGATTA,0.104 ± 0.021
3,CCACCGCA,-0.117 ± 0.1
4,CAAAACCA,0.0801 ± 0.046
5,GAGCAGCC,-0.196 ± 0.0049
6,ACTCCTAT,0.0559 ± 0.1
7,GATTAATA,0.314 ± 0.062
8,ACGCACGT,0.288 ± 0.066
9,ACATTGTG,0.144 ± 0.17
10,AAAAAAAC,0.236 ± 0.056
11,AATATATG,0.208 ± 0.089
12,AAAAAACC,0.2 ± 0.036
13,TCGGGTAA,0.00741 ± 0.027
14,GAACCTAC,-0.16 ± 0.037
15,CTTTTCAA,0.144 ± 0.06
16,GAGAGTCA,0.0012 ± 0.088
17,CCAAATAC,0.13 ± 0.031
18,ATTCGCCA,-0.152 ± 0.018
19,GTCGGACA,-0.2 ± 0.096
20,GCTTGACC,-0.013 ± 0.069
